# Assay results: PubChem BioAssay AID686978 (National Center for Advancing Translational Sciences (NCATS), 2013)
# Out of some 420,000 compounds screened, about 64,000 (15%) were called active. Roughly 27% stayed inconclusive and do not appear here. The call rests on the fitted dose curve; in most records, active means well fitted inhibition curve with a large enough effect; inconclusive means small, poorly fitted or top-dose-only effect; inactive means flat fitted curve, though single readings scatter. Only a sample is shown.
# Experiment: qHTS for Inhibitors of human tyrosyl-DNA phosphodiesterase 1 (TDP1): qHTS in cells in absence of CPT; further: nearly all actives have a fitted effect of over 55% in size
# Settings: DT40 Tdp1-/- hTDP1 cells, no CPT, ATP luminescence, 48 h; activity change, negative = growth inhibition: at 46.2 µM (top of the series)
# Summary of the method: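 Chicken DT40 Tdp1-/- cells complemented with human TDP1, screened without camptothecin (DMSO vehicle only), 400 cells/well. Compounds pin-transferred, cells incubated at 37 °C for at least 48 hr. Growth read as ATP-dependent luminescence (CellTiter-Glo, 30 min at RT).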
# On the % scale 0 is the no-effect control and ±100 the full control effect; potency means the concentration at half of the fitted maximal effect.
Structure (SMILES),"activity change, negative = growth inhibition",Potency
COc1ccc(-c2nnc3n2CCCCC3)cc1,-10.5% (inactive),–
Cc1ccccc1OCC(O)CN1CCN(c2ccccn2)CC1 (stereo not given),-1.08% (inactive),–
COC(=O)[C@]1(C)N[C@H](CN(C)C(=O)c2ccc(C(C)(C)C)cc2)[C@@H]2C(=O)N(C)C(=O)[C@@H]21,-8.27% (inactive),–
O=C(Cc1ccccc1)NNC(=O)C1CCN(c2ncccn2)CC1,-26.3% (inactive),–
CSc1ccccc1NC(=O)c1cc(Cl)sc1Cl,-11.3% (inactive),–
Cc1nc(N)nc(Cl)c1CCC1OCCO1,-6.83% (inactive),–
O=C(N/N=C/c1ccc(O)c(O)c1)C1c2ccccc2Oc2ccccc21,–,25.9 µM (active)
CC1(C)Cc2ccccc2-c2[nH]c(=S)[nH]c(=O)c21,12.1% (inactive),–
CC1Cc2ccccc2N1S(=O)(=O)c1c(N)n(C)c(=O)n(C)c1=O (stereo not given),0.0607% (inactive),–
CCC(C)NC(=O)CSC1=Nc2ccccc2C2=NC(CCC(=O)NCc3ccco3)C(=O)N12 (stereo not given),-3% (inactive),–
Cc1nc(SCc2ccc(F)cc2)c([N+](=O)[O-])[nH]1,-10.3% (inactive),–
Cc1ccc(CNC(=O)CCN2C(=O)[C@@H]3Cc4ccccc4CN3C2=O)cc1,2.46% (inactive),–
OCCNc1nc(Nc2ccc(Cl)c(Cl)c2)nc2ccccc12,–,16.4 µM (active)
O=C(O)C(c1cccs1)C1(O)CCCCC1 (stereo not given),-1.75% (inactive),–
COc1ccc(/C=N/NC(=O)c2ccc(Cl)cc2)cc1COC(C)=O,-8.42% (inactive),–
O=C(Nc1cccc2c1CCCC2)c1ccc(F)cc1,-28.2% (inactive),–
CC1c2nc3ccccc3n2C(CC(=O)NCCCN2CCOCC2)C(=O)N1Cc1ccccc1 (stereo not given),–,inactive
COc1ccccc1/C=N/N1CCN(Cc2ccccc2Cl)CC1,9.68% (inactive),–
Cc1cc(C(=O)NCCCc2ccccc2)no1,-4.19% (inactive),–
CCN(CC(=O)NC1CCS(=O)(=O)C1)S(=O)(=O)c1ccccc1 (stereo not given),5.32% (inactive),–
COc1ccc(OC)c(C(=O)NC(CC(N)=O)c2ccc(N3CCC(N4CCCCC4)CC3)c([N+](=O)[O-])c2)c1 (stereo not given),-0.645% (inactive),–
CCOC(=O)N1CCN(C(=O)C[C@@H]2C[C@@]3(C(=O)OC)CC(C)(C)CC=C3N(Cc3ccco3)C2=O)CC1,–,18.4 µM (active)

Structure (SMILES),"activity change, negative = growth inhibition",Potency
COC(=O)c1ccc(NC(=O)c2cc3c(CO)cnc(C)c3oc2=Nc2cccc(C(N)=O)c2)cc1,-22.8% (inactive),–
CNC(=O)c1sc(NCc2ccccc2OC)nc1C,-16.5% (inactive),–
c1ccc(C(c2ccccc2)N2CCN(Cc3nnnn3C3CCCCC3)CC2)cc1,–,20.6 µM (active)
Cc1ccc(-n2cc(CN(C)Cc3nccn3C)c(-c3cccc(C)c3)n2)cc1,–,23.1 µM (active)
O=C(COC(=O)CNC(=O)c1ccco1)Nc1ccc(F)cc1,3.34% (inactive),–
CCC(O)CNc1nc(-n2nc(C)cc2C)nc2sc3c(c12)CC(C)(C)OC3 (stereo not given),–,10.3 µM (active)
CCOc1ccc(N(CC(=O)NCc2ccc(OC)cc2)S(=O)(=O)c2c(C)noc2C)cc1,3.66% (inactive),–
COC(C)C(C(=O)OCC1=CCN2CC[C@H](O)[C@@H]12)C(C)C (stereo not given in full),-18.8% [at 9.04 µM] (inactive),–
OCCN1CCN(c2ncnc3c2ncn3[C@H]2CN(Cc3ccco3)C[C@@H](CO)O2)CC1,-10.1% (inactive),–
c1ccc(NCc2cccc3ccccc23)nc1,2.55% (inactive),–
CC(C)S(=O)(=O)c1csc(NC(=O)Nc2ccc(Cl)cc2)c1Cl,–,16.4 µM (active)
COc1ccc(N2CCN(CCNC(=O)CCN3C(=O)COc4ccccc43)CC2)cc1,–,inactive
COc1ccccc1OC(C)C(=O)Nc1ccc(S(=O)(=O)Nc2nccs2)cc1 (stereo not given),3.49% (inactive),–
CCCC(C)NC(=O)C1CCN(C(=O)C2CC(=O)N(c3ccc(C)cc3)C2)CC1 (stereo not given),-16.9% (inactive),–
CCOC(=O)CSc1nccc(N(C)C)c1C#N,1.31% (inactive),–
COc1ccc(OC)c(NC(=O)N[C@H](Cc2ccccc2)C(=O)NN)c1,9.7% (inactive),–
O=C(CNC(=O)OCc1ccccc1)Oc1cc2oc(=O)cc(-c3ccccc3)c2cc1Cl,–,8.2 µM (active)
Cc1ccc(NC(=O)C(c2ccccc2)N2CCN(C(=O)c3ccco3)CC2)cc1 (stereo not given),12.8% (inactive),–
CN(C)C(=S)N=c1ssc(=S)n1Cc1ccco1,–,1.64 µM (active)
CC(C)Cn1c(=O)c2ccccc2n2c(-c3cccc(Cl)c3)nnc12,–,25.9 µM (active)
Cc1cc(C)c(S(=O)(=O)N2CCC(C(=O)OCc3c(C)noc3C)CC2)c(C)c1,2.1% (inactive),–
C=CCOc1nc2c(c(=O)n(C)c(=O)n2C)n1Cc1ccc(Cl)cc1Cl,–,14.6 µM (active)

Structure (SMILES),"activity change, negative = growth inhibition",Potency
COc1cc(C2/C(=C(\O)c3ccc4c(c3)CC(C)O4)C(=O)C(=O)N2c2nnc(C)s2)cc(OC)c1OC (stereo not given),11.4% (inactive),–
Cc1ccc(C(=O)N2CCN(C(=O)N3CCOCC3)CC2)cc1,-0.848% (inactive),–
CC1CN(Cc2ccccc2)C(=S)NC1=O (stereo not given),-1.83% (inactive),–
CCOC(=O)c1cnc(-n2nc(C)cc2C)nc1Nc1cccc(C(C)=O)c1,–,8.2 µM (active)
Cc1cc(NC(=O)CSc2ncc(C(F)(F)F)cc2Cl)no1,-18.9% (inactive),–
CCOc1ccc(C(=O)NC2CCN(CC(=O)NCc3cccs3)CC2)cc1,0.552% (inactive),–
CCOC(=O)C1CCCN(C(=O)CSc2nnc3nc(C)cc(C)n23)C1 (stereo not given),–,20.6 µM (active)
CCc1cccc(C)c1NC(=O)COC(=O)CNC(=O)c1cccs1,1.78% (inactive),–
O=C(NCc1ccccc1Cl)c1csc([C@@H]2O[C@H](CO)[C@@H](O)[C@H]2O)n1,-14.7% (inactive),–
C=CCNC(=S)NNC(=O)COc1c(Cl)cc(Cl)cc1Cl,-26.5% (inactive),–
Cc1ccc(NC(=O)OCCNC(=O)c2ccncc2)cc1,-1.06% (inactive),–
Cc1cc(C)c2nc(NC(=O)C3CCCO3)sc2c1 (stereo not given),-22.2% (inactive),–
COc1cccc(-n2c(=O)c3c(C)c(C(=O)N(C)C)sc3n(Cc3cccc(C)c3)c2=O)c1,-27.6% (inactive),–
N#C/C=C(/c1ccc(F)cc1)N1CCOCC1,-5.74% (inactive),–
CCCNC(=S)N1CCC(NC(=O)c2ccc(OC)cc2)CC1,-23% (inactive),–
Cc1ccsc1C1C(C#N)=C(N)OC2=C1C(=O)CC(C)(C)C2 (stereo not given),-19.9% (inactive),–
COc1ccccc1NC(=O)CCC(=O)OC(C)C(=O)c1ccccc1 (stereo not given),10.1% (inactive),–
CC(C)C1=CC2=CC[C@H]3[C@](C)(C(=O)O)CCC[C@]3(C)C2CC1 (stereo not given in full),3.41% [at 9.04 µM] (inactive),–
CC(C)C[C@@H](COCc1ccc(Cl)cc1)N1CCN(C(=O)c2ccc(Cl)cc2Cl)CCC1=O,–,16.4 µM (active)
Cc1cc(-c2ccc(/C=N/n3cnnc3)o2)c([N+](=O)[O-])cc1C,-27.1% (inactive),–
Cc1ccc(C)c(N2CCN(CCCNC(=O)Nc3ccc(Cl)cc3)CC2)c1,–,6.51 µM (active)
